# Values without a mark were called inactive. Active and inactive are the calls of the source.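 How the source made its calls: active means mean inhibition over 43.08%, the solvent-only control mean plus 3 SD; inactive means the rest.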
# Molecular target: Nuclear receptor coactivator 3 (Homo sapiens) (UniProt Q9Y6Q9)
# Assay: NCOA3 GAL4-fusion reporter inhibition – cell-based, luminescence, quadruplicate, confirmation (AID 588792);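 further: 0% = DMSO treated cells and 100% = gossypol at 36 µM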
# Conditions: HEK293 GAL4-SRC3 luciferase reporter, at 3.6 µM, stronger effect = higher value
# Sequence of Nuclear receptor coactivator 3 (Homo sapiens) (Q9Y6Q9 whole entry, looked up, the tested form may be a part): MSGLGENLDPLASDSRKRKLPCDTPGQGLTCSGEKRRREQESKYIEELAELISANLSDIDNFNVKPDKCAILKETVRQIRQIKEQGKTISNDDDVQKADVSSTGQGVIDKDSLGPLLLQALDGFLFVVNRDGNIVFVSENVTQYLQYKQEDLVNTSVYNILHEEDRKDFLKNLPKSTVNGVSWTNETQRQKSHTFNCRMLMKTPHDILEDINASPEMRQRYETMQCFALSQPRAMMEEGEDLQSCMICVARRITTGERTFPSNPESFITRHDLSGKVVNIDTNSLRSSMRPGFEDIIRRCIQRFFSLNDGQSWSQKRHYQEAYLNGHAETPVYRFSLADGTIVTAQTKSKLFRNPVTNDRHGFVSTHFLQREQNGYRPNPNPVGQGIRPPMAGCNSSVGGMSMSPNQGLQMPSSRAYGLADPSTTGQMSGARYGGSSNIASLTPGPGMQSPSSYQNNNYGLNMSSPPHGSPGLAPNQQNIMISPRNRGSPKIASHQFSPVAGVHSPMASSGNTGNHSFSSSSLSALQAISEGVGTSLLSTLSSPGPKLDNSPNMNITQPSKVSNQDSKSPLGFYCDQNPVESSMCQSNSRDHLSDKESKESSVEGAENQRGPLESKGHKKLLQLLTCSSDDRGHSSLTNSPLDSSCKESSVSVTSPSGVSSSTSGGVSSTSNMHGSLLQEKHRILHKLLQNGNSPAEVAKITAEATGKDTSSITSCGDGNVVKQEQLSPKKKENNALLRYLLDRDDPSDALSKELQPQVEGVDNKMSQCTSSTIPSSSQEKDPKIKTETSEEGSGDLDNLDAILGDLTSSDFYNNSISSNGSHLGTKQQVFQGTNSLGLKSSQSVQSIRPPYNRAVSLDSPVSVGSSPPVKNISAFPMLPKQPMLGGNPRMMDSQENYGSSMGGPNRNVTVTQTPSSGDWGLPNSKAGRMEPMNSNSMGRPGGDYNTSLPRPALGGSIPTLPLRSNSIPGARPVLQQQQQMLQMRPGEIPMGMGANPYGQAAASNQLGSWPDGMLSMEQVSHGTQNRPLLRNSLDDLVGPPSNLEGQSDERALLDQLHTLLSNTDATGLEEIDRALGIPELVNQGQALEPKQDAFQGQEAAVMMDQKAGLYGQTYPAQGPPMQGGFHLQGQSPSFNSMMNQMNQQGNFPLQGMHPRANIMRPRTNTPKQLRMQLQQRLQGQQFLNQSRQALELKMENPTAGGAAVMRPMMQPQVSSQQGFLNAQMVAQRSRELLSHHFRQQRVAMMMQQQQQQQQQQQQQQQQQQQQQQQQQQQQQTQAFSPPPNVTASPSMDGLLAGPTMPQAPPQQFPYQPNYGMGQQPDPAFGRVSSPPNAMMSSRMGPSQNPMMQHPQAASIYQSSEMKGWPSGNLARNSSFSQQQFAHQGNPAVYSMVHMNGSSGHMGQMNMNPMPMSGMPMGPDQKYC
row,SMILES,inhibition
1,CCCS(=O)(=O)Nc1ccc(Nc2c3ccccc3nc3ccccc23)c(OC)c1,64.2% (active)
2,CC(C)(C)n1ncc2c(=O)n(CC(=O)OCc3ccccc3)cnc21,31.6%
3,C[n+]1c2n(c3ccccc31)N=C(c1ccc(Br)cc1)CS2,15.5%
4,CN(C(=O)COC(=O)/C=C/c1cccc([N+](=O)[O-])c1)C1CCS(=O)(=O)C1 (stereo not drawn),39.1%
5,Cc1ccc(C)c(NC(=O)c2ccccc2NS(=O)(=O)c2cc([N+](=O)[O-])ccc2C)c1,20.5%
6,CC(C)CC(=O)/C(=C\c1ccc(Cl)cc1Cl)n1cncn1,60.2% (active)
7,CC(=O)c1ccc(Nc2ncnc3ccc(Br)cc23)cc1,49.5% (active)
8,O=C(Nc1ccc([N+](=O)[O-])cc1)Nc1ccc(OC(F)F)c(Cl)c1,22.9%
9,CC(C)c1ccc(-c2nnn(CCC(=O)O)n2)cc1,52.2% (active)
10,COC(=O)c1c(C)oc2ccc(N(C(=O)c3ccncc3)S(=O)(=O)c3ccc(C)cc3C)cc12,1.85%
11,CCC(=O)Nc1cc2nn(-c3ccc(C)cc3)nc2cc1C,-6%
12,CC(=O)NC(c1ccccc1)c1cc(Cl)c2cccnc2c1O (stereo not drawn),29.2%
13,Cn1c(/C(C#N)=C/c2ccc(-c3ccc(S(N)(=O)=O)cc3)o2)nc2ccccc21,27.9%
14,CCCCC(=O)OCC(=O)C1(O)Cc2c(O)c3c(c(O)c2C(OC2CC(NC(=O)C(F)(F)F)C(O)C(C)O2)C1)C(=O)c1c(OC)cccc1C3=O (stereo not drawn),26%
15,CC(O)CC(C(=O)NNc1ccccc1)C(=O)NNc1ccccc1 (stereo not drawn),10.1%
16,CCOc1cc(/C=C2\CN(C)C/C(=C\c3ccc(O)c(OCC)c3)C2=O)ccc1O,56.2% (active)
17,CC(C)(C)c1nnc(N/N=C/c2cc(Br)ccc2O)n(N)c1=O,79% (active)
18,CC(C)n1c(-c2cccnc2)nc2cnccc21,29.8%
19,OCCN1CCN(C(=S)c2ccc(-c3ccccc3)cc2)CC1,35.6%
20,O=C1C(F)=CC(COC(c2ccccc2)(c2ccccc2)c2ccccc2)OC1n1cc(F)c(=O)[nH]c1=O (stereo not drawn),66% (active)
21,Cc1c(-c2ccccc2)oc2c(C(=O)N3CCN(c4ccc([N+](=O)[O-])cc4)CC3)cccc2c1=O,54.4% (active)
22,Clc1ccc(-c2csc3ncnc(NCCN4CCOCC4)c23)cc1,32.2%
23,COc1ccc(-c2cn[nH]c2C)cc1OC,21.1%

# Reference: PubChem BioAssay
